For 8 sequences, binding signal results are on record in publication PMC7862700, “An all-to-all approach to the identification of sequence-specific readers for epigenetic DNA modifications on cytosine”.

Common to all, as to assay: DAPPL (digital affinity profiling via proximity ligation, sequencing); 10 mM Tris-HCl pH 7.5, 50 mM NaCl, 1 mM DTT, 4% glycerol, room temperature, 30 min; GST-TFs on glutathione beads, 16-mer random dsDNA library, 0.1% formaldehyde crosslink after washing; high values mean tight binding
The target in experiment [1] is T1, FEV (Homo sapiens, UniProt Q99581 1-238).
T1 sequence: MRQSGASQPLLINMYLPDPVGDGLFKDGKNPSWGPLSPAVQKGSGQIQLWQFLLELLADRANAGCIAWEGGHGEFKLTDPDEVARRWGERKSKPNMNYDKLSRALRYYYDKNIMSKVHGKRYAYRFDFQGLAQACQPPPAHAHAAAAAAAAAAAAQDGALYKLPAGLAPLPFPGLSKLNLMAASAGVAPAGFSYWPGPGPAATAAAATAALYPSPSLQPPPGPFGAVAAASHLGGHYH
Particulars: protein: recombinant; tags: N-terminal GST; dsDNA, one strand shown. The essentials:
(§1)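 After expression in yeast as GST fusions, human transcription factors were bound to glutathione beads, DNA-barcoded and mixed with a tag-only sample. The pools were incubated with 200 nmole of a 16-mer random double-stranded DNA library in Tris/NaCl/DTT/glycerol buffer (30 min, room temperature), washed and crosslinked with 0.1% formaldehyde. Proximity ligation with BsaI/T4 ligase ran for 1 h at 37 °C, before PCR amplification and sequencing on an Illumina NextSeq500. Binding signal is a hexamer's read frequency for a factor divided by its frequency for the tag-only sample.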

The target in experiment [2] is ETV5 (Homo sapiens, UniProt P41161 1-510). Conditions: protein: recombinant; tags: N-terminal GST; dsDNA, one strand shown. In short, it runs like this:
as §1

For experiment [3], the target named is HSF1 (Homo sapiens, UniProt Q00613 1-529). Conditions: protein: recombinant; tags: N-terminal GST; chain copies: 3; dsDNA, one strand shown. In short, it runs like this: as §1
The target of experiment [4] is T2, SPIC (Homo sapiens, UniProt Q8N5J4 1-248).
T2 sequence: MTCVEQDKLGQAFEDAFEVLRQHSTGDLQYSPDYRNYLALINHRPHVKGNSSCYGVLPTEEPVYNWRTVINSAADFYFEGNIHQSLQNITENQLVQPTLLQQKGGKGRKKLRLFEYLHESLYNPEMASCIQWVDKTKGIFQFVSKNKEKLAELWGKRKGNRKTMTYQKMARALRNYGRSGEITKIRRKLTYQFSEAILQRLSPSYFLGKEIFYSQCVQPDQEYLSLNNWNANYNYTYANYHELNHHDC
Particulars: protein: recombinant; tags: N-terminal GST; dsDNA, one strand shown. In short, it runs like this: as §1

Experiment [5] has as its target ELF4 (Homo sapiens, UniProt Q99607 1-663). Particulars: protein: recombinant; tags: N-terminal GST; dsDNA, one strand shown. In short, it runs like this: as §1
The target of experiment [6] is T3, ELK4 (Homo sapiens, UniProt P28324-2 1-405).
T3 sequence: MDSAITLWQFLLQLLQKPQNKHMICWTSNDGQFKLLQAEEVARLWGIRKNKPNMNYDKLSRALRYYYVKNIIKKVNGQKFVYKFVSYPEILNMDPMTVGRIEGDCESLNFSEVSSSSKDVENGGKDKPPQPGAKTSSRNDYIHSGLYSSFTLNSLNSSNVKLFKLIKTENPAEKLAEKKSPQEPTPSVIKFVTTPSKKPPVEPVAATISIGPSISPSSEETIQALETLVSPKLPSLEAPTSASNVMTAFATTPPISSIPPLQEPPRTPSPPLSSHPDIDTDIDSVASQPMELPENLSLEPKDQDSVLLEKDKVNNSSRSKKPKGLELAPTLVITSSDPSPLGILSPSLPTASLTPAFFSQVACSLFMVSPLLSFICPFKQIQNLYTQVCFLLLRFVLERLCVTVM
Conditions: protein: recombinant; tags: N-terminal GST; dsDNA, one strand shown. The essentials: as §1

Experiment [7] deals with T4, ETV2 (Homo sapiens, UniProt O00321 1-342).
T4 sequence: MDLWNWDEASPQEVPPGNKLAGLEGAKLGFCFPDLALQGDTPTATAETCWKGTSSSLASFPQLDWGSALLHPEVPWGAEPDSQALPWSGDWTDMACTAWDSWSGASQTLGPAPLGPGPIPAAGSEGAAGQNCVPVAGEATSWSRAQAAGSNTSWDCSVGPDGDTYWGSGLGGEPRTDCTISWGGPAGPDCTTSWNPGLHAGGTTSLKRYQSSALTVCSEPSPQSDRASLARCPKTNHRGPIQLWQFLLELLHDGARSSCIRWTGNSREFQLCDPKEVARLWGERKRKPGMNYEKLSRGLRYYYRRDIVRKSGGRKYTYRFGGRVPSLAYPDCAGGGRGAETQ
Particulars: protein: recombinant; tags: N-terminal GST; dsDNA, one strand shown. The essentials:
as §1

For experiment [8], the target named is T5, ELF3 (Homo sapiens, UniProt P78545 1-371).
T5 sequence: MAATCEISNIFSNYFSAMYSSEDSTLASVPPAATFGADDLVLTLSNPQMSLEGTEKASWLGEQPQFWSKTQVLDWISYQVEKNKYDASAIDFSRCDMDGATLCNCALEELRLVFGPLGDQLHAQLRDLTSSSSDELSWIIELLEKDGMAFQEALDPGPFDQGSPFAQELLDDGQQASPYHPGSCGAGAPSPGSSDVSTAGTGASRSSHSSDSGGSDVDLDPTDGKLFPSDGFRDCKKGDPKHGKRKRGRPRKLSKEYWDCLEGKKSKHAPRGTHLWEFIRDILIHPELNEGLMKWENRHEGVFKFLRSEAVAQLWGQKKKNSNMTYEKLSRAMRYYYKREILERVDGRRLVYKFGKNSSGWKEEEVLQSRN
Conditions: protein: recombinant; tags: N-terminal GST; dsDNA, one strand shown. The essentials:
as §1

Experiment [9] addresses CRX (Homo sapiens, UniProt O43186 1-299). Conditions: protein: recombinant; tags: N-terminal GST; dsDNA, one strand shown. In short, it runs like this:
as §1

In experiment [10] the target is ETV1 (Homo sapiens, UniProt P50549 1-477). Conditions: protein: recombinant; tags: N-terminal GST; dsDNA, one strand shown. In short, it runs like this: as §1
Chain of ETV1 (P50549 whole entry): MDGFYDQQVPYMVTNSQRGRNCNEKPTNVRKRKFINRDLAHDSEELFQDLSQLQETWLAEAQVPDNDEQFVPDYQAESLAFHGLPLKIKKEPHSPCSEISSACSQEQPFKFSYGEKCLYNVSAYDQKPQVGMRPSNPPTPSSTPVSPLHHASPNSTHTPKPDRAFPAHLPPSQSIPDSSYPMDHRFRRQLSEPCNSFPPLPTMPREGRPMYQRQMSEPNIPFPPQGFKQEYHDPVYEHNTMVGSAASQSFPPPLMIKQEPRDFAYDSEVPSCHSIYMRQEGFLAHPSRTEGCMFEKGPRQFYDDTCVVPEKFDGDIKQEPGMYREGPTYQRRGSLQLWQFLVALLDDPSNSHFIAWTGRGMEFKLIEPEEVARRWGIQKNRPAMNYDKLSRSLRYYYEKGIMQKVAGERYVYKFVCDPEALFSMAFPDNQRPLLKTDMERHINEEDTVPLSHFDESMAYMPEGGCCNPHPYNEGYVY

Chain of HSF1 (Q00613 whole entry): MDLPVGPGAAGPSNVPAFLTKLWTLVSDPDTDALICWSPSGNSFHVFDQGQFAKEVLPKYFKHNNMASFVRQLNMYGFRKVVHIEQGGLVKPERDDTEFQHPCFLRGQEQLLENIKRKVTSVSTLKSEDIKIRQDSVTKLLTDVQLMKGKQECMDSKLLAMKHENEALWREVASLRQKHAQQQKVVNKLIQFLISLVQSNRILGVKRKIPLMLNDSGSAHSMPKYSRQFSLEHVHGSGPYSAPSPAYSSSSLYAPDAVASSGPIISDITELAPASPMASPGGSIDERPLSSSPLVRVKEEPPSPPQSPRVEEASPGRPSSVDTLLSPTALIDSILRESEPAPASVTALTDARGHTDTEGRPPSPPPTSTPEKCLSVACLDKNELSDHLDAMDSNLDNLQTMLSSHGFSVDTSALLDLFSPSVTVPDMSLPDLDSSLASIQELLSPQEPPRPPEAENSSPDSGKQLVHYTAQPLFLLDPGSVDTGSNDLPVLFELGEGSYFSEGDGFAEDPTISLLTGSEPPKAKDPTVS
Chain of CRX (O43186 whole entry): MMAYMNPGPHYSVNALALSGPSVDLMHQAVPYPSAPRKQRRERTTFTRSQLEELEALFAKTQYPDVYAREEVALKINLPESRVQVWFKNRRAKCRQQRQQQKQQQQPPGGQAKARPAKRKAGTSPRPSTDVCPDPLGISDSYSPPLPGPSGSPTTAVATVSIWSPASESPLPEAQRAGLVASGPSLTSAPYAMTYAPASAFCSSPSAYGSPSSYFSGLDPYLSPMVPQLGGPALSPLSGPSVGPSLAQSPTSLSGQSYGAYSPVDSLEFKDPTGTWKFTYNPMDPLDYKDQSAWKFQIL
Chain of ELF4 (Q99607 whole entry): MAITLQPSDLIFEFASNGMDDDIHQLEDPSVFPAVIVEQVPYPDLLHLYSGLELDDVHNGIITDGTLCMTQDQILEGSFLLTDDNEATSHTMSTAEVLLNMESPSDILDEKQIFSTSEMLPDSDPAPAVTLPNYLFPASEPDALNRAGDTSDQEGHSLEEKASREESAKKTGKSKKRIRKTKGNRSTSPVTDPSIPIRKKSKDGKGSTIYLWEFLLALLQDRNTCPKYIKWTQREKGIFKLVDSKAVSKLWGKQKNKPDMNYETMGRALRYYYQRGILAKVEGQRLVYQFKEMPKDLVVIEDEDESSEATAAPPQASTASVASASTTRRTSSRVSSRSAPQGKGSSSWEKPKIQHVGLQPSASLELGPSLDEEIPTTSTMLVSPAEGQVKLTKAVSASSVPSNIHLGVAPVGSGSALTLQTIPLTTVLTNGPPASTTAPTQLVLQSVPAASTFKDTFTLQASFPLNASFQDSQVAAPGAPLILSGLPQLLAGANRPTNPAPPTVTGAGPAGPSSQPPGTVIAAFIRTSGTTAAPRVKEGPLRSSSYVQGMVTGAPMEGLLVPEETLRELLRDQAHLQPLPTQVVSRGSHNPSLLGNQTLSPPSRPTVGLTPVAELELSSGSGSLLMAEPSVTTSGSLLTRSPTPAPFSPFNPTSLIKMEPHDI
Chain of ETV5 (P41161 whole entry): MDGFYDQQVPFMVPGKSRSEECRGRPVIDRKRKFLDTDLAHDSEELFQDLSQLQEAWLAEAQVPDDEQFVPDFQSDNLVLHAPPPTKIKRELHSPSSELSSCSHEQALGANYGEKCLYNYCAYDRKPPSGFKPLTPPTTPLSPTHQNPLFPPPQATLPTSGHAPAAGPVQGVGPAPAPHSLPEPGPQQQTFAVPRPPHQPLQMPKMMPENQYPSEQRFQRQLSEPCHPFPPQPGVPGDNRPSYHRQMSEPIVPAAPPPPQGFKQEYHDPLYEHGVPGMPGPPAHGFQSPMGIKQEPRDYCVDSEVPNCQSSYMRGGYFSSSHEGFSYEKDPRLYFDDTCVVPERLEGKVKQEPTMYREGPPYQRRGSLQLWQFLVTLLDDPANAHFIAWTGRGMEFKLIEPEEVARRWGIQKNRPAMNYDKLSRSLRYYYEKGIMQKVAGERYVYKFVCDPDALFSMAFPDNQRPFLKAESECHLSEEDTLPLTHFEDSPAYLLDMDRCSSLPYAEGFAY

For the sequence GTCTTT, the binding signal in experiment [1] was 1.14 fold enrichment (6-mer frequency, TF over GST control); in experiment [2], 1.22 fold enrichment (6-mer frequency, TF over GST control); in [3], 1.22 fold enrichment (6-mer frequency, TF over GST control); in experiment [4], 1.26 fold enrichment (6-mer frequency, TF over GST control); in experiment [5] it was 1.22 fold enrichment (6-mer frequency, TF over GST control); in experiment [6] it was 1.21 fold enrichment (6-mer frequency, TF over GST control). Moreover, the binding signal in [7] was 1.12 fold enrichment (6-mer frequency, TF over GST control); in [8], 1.27 fold enrichment (6-mer frequency, TF over GST control); in experiment [9] it was 1.24 fold enrichment (6-mer frequency, TF over GST control); in [10], 1.13 fold enrichment (6-mer frequency, TF over GST control).

As for TGCTAT, the binding signal in [1] is 1.39 fold enrichment (6-mer frequency, TF over GST control); in experiment [2] it was 1.43 fold enrichment (6-mer frequency, TF over GST control); in experiment [3], 1.22 fold enrichment (6-mer frequency, TF over GST control); in [4], 1.37 fold enrichment (6-mer frequency, TF over GST control); in experiment [5] it was 1.37 fold enrichment (6-mer frequency, TF over GST control); in experiment [6], 1.57 fold enrichment (6-mer frequency, TF over GST control). Moreover, the binding signal is 1.71 fold enrichment (6-mer frequency, TF over GST control) in experiment [7]; 1.6 fold enrichment (6-mer frequency, TF over GST control) in [8]; 1.3 fold enrichment (6-mer frequency, TF over GST control) in [9]; 1.31 fold enrichment (6-mer frequency, TF over GST control) in [10].

For the sequence GTCCTA, the binding signal in experiment [1] was 1.07 fold enrichment (6-mer frequency, TF over GST control); in [2], 1.16 fold enrichment (6-mer frequency, TF over GST control); in experiment [3], 1.03 fold enrichment (6-mer frequency, TF over GST control); in [4] it was 1.16 fold enrichment (6-mer frequency, TF over GST control); in experiment [5], 1.18 fold enrichment (6-mer frequency, TF over GST control); in experiment [6], 1.13 fold enrichment (6-mer frequency, TF over GST control). Besides, the binding signal in experiment [7] was 1.31 fold enrichment (6-mer frequency, TF over GST control); in experiment [8], 1.2 fold enrichment (6-mer frequency, TF over GST control); in experiment [9], 1.06 fold enrichment (6-mer frequency, TF over GST control); in experiment [10], 1.12 fold enrichment (6-mer frequency, TF over GST control).

In the case of AATGAT, the binding signal in [1] was 1.18 fold enrichment (6-mer frequency, TF over GST control); in experiment [2], 1.14 fold enrichment (6-mer frequency, TF over GST control); in experiment [3] it was 1.25 fold enrichment (6-mer frequency, TF over GST control); in experiment [4], 1.1 fold enrichment (6-mer frequency, TF over GST control); in experiment [5], 1.17 fold enrichment (6-mer frequency, TF over GST control); in [6] it was 1.25 fold enrichment (6-mer frequency, TF over GST control). Besides, the binding signal in experiment [7] was 1.21 fold enrichment (6-mer frequency, TF over GST control); in [8], 1.17 fold enrichment (6-mer frequency, TF over GST control); in experiment [9], 1.37 fold enrichment (6-mer frequency, TF over GST control); in [10] it was 1.07 fold enrichment (6-mer frequency, TF over GST control).

As for TTATGC, the binding signal in experiment [1] was 1.24 fold enrichment (6-mer frequency, TF over GST control); in [2], 1.3 fold enrichment (6-mer frequency, TF over GST control); in experiment [3] it was 1.58 fold enrichment (6-mer frequency, TF over GST control); in experiment [4], 1.55 fold enrichment (6-mer frequency, TF over GST control); in [5], 1.31 fold enrichment (6-mer frequency, TF over GST control); in experiment [6], 1.33 fold enrichment (6-mer frequency, TF over GST control). Besides, the binding signal in experiment [7] was 1.22 fold enrichment (6-mer frequency, TF over GST control); in experiment [8], 1.48 fold enrichment (6-mer frequency, TF over GST control); in experiment [9], 2.28 fold enrichment (6-mer frequency, TF over GST control); in experiment [10] it was 1.32 fold enrichment (6-mer frequency, TF over GST control).

Take ATTCGA: the binding signal in [1] was 1.27 fold enrichment (6-mer frequency, TF over GST control); in [2], 1.28 fold enrichment (6-mer frequency, TF over GST control); in [3] it was 2.51 fold enrichment (6-mer frequency, TF over GST control); in experiment [4], 1.41 fold enrichment (6-mer frequency, TF over GST control); in experiment [5], 1.38 fold enrichment (6-mer frequency, TF over GST control); in [6] it was 1.2 fold enrichment (6-mer frequency, TF over GST control). In addition, the binding signal in experiment [7] is 1.37 fold enrichment (6-mer frequency, TF over GST control); in experiment [8], 1.55 fold enrichment (6-mer frequency, TF over GST control); in experiment [9] it was 1.63 fold enrichment (6-mer frequency, TF over GST control); in experiment [10], 1.3 fold enrichment (6-mer frequency, TF over GST control).

Take CACGCT: the binding signal in [1] was 1.32 fold enrichment (6-mer frequency, TF over GST control); in experiment [2] it was 1.34 fold enrichment (6-mer frequency, TF over GST control); in experiment [3], 1.19 fold enrichment (6-mer frequency, TF over GST control); in [4], 1.23 fold enrichment (6-mer frequency, TF over GST control); in experiment [5] it was 1.43 fold enrichment (6-mer frequency, TF over GST control); in experiment [6] it was 1.36 fold enrichment (6-mer frequency, TF over GST control). In addition, the binding signal was 1.27 fold enrichment (6-mer frequency, TF over GST control) in [7]; 1.4 fold enrichment (6-mer frequency, TF over GST control) in experiment [8]; 1.17 fold enrichment (6-mer frequency, TF over GST control) in [9]; 1.34 fold enrichment (6-mer frequency, TF over GST control) in [10].

As to GCTAAT, the binding signal is 1.18 fold enrichment (6-mer frequency, TF over GST control) in experiment [1]; 1.11 fold enrichment (6-mer frequency, TF over GST control) in experiment [2]; 1.72 fold enrichment (6-mer frequency, TF over GST control) in [3]; 1.23 fold enrichment (6-mer frequency, TF over GST control) in experiment [4]; 1.27 fold enrichment (6-mer frequency, TF over GST control) in experiment [5]; 1.22 fold enrichment (6-mer frequency, TF over GST control) in experiment [6]. Moreover, the binding signal in [7] is 1.24 fold enrichment (6-mer frequency, TF over GST control); in experiment [8], 1.22 fold enrichment (6-mer frequency, TF over GST control); in [9], 2.56 fold enrichment (6-mer frequency, TF over GST control); in [10], 1.14 fold enrichment (6-mer frequency, TF over GST control).
